Source: PubChem BioAssay AID2551 (National Center for Advancing Translational Sciences (NCATS), 2010)
The campaign covered roughly 310,000 compounds. About 17,000 (5.5%) were called active. Not shown: some 11% with an inconclusive outcome. Calls follow the shape of the dose curve; as a rule, active = well fitted inhibition curve with a large enough effect; inconclusive = small, poorly fitted or top-dose-only effect, or effect the other way; inactive = no such curve, though single readings can be large or run the other way. This excerpt belongs to a sample that is enriched for actives.

These molecules were tested against Nuclear receptor ROR-gamma (Mus musculus) (UniProt P51450) (assay: qHTS for inhibitors of ROR gamma transcriptional activity). Conditions: Drosophila S2 Gal4-RORgamma UAS-luciferase reporter, 20 h; series mostly up to 53.6 µM; activity change, negative = inhibition: at the top concentration.
Sequence of Nuclear receptor ROR-gamma (Mus musculus) (P51450 whole entry, looked up, the tested form may be a part): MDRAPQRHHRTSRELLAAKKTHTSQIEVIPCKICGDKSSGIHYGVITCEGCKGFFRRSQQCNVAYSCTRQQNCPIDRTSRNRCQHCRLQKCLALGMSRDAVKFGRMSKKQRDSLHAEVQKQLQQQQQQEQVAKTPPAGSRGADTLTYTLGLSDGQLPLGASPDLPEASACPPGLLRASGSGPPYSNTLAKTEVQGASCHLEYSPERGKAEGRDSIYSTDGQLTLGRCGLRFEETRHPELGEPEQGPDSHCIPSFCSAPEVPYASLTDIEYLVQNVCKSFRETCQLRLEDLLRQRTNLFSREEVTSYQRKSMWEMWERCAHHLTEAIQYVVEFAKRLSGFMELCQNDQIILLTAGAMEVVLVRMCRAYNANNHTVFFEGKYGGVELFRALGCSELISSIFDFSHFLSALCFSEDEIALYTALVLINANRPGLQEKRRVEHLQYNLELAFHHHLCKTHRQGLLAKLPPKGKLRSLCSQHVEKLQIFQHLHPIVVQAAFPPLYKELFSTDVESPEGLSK
Method in brief: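 Compounds are pin-transferred onto Drosophila Schneider cells expressing a copper-inducible Gal4–ROR gamma transactivation domain fusion. After 1 hr, copper sulfate is added to 700 uM final; luciferase is read 20 hr later.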
% is scaled to controls: 0 for no effect and ±100 for the full control effect; potency is read from the fitted curve at half-maximal effect.
Also: nearly all actives have a fitted effect of over 60% in size.

Potency, active:
Cc1nc(-c2ccc(Cl)cc2)sc1C(=O)CBr 5.01 µM, CC(=O)c1c(O)cc2n(c1=O)-c1ccc(Cl)cc1C2(C)C 10 µM, O=C(Nn1cc(C(=O)N2CCN(c3ccccc3F)CC2)c2ccccc2c1=O)c1cnccn1 14.1 µM, O=C(/C=C/c1ccc2c(c1)OCCO2)c1ccc(O)cc1 1.26 µM, Cc1cc(N/N=C\c2ccc(Br)cc2)nc(-n2nc(C)cc2C)n1 0.1 µM

Activity change, negative = inhibition, inactive:
Cc1cc(C(=O)N/N=C/c2ccc(N3CCOCC3)cc2)c(C)o1 1.46%, CS(=O)(=O)Nc1cccc(C2=NN(C(=O)c3cccc(F)c3)C(c3cccs3)C2)c1 (stereo not given) 15.3%, CCCN1CCn2c3c(c4cc(Br)ccc42)CCCC31 (stereo not given) -5.16%, O=[N+]([O-])c1ccccc1N/N=C1\CCc2ccccc21 22.6%, O=C(NNC(=S)NCCCN1CCOCC1)c1ccncc1 0.729%, CN(Cc1ccccc1)C(=O)CCc1ccccc1 25.2%, Cc1ccc(C)c(N2CCN(S(=O)(=O)c3c(C)[nH]c(C)c3C(=O)N3CCCC3)CC2)c1 1.12%, COc1cc(C(=O)N/C(=C\c2cn(C)c3ccccc23)C(=O)N2CCOCC2)cc(OC)c1OC -8.8%, O=C(Nc1nn(Cc2ccccc2F)cc1Br)c1cccs1 40.4%, O=C(Nc1ccccc1)OCc1cc(-c2ccc(Cl)cc2)on1 0.919%, CCOC(=O)C1(CCOC)CCN(Cc2cc3ccccc3s2)CC1 -12.6%, Cc1cc(-c2ccc(C)c(S(=O)(=O)NCCCN(Cc3ccccc3)C(C)C)c2)on1 -8.59%, COc1ccc(S(=O)(=O)NCC(=O)NC2CC2)cc1OC 3.62%, CCCc1nn2c(=O)cc(CSCC(=O)Nc3cccc(C)c3)nc2s1 -2.84%, CCCCCc1ccc(-c2ccc(OCC)cc2)nc1 -33.7%, O=C(c1ccccc1F)N1CCN(S(=O)(=O)c2ccc(Br)cc2)CC1 -0.802%, CCOCc1nnc(NC(=O)CSc2ccc(C)cc2)s1 -40.7%, Cc1ccc(S(=O)(=O)c2nnn3c2nc(N2CCN(c4ccccn4)CC2)c2ccccc23)cc1 -12.8%, COc1ccccc1CNC(=O)[C@@H]1CCCN1C(=O)[C@@H]1Cc2ccccc2CN1C(=O)OC(C)(C)C 33.9%, CN(Cc1ccccc1)C(=O)c1ccc(NC2=NC3CS(=O)(=O)CC3S2)cc1 (stereo not given) -0.867%, C/C(=N\NC(=O)c1nc(C)cc(C)n1)c1ccccc1 4.85%, CSc1ncc(Cl)c(C(=O)Nc2cc(C)ccc2C)n1 1.49%, COc1ccccc1-n1c(CNC(=O)c2ccccc2)nnc1SCC(=O)Nc1nnc(C)s1 6.05%, COC(=O)N/N=C/c1ccc(/C=N/NC(=O)OC)cc1 9.4%, S=C(Nc1cccc(Cl)c1)Nc1ccc2cn[nH]c2c1 3.96%
